High-throughput results deposited in PubChem by several laboratories.
Sampled rows, rich in hits. Any-hit rate of the full collection: about 1.2%.
VLA-4 inh: inhibition in human VLA-4 binding assay, primary screen, VLA-4 allosteric modulator project, MLPCN library, flow cytometry, VLA-4 expressing cells; ligand binding flow cytometry; inhibition, % (about 7 µM as worked out from the volumes in the protocol); 330,000 compounds, 0.2% hits; AID 2557, 2010; in the data active means inhibition above about 50%
GASC-1 inh: inhibitors of GASC-1 histone demethylase, primary screen, biochemical, fluorescence, DELFIA europium; Lysine-specific demethylase 4C (Homo sapiens), Q9H3R0; 330,000 compounds, 0.069% hits; inhibition, % at 2.35 µM; GST-JMJD2C(1-420) H3K9me3 demethylation;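 active means more than half of a compound's replicate wells show inhibition beyond 50%, single wells judged on their own value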;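 further: signal counts dimethyl H3K9 product captured on neutravidin plate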
GPR7 antag: GPR7 receptor antagonists, primary screen, cell-based, fluorescence, single concentration; Neuropeptides B/W receptor type 1 (Homo sapiens), P48145; GPR7-expressing cells, fluorescence antagonist assay; inhibition, % at 4.4 µM; 290,000 compounds, 1.1% hits; AID 1861, 2009; in the data active means inhibition above about 16%, passing the limit was not always enough;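 further: cells stimulated with the agonist NPW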
p-CIP stab down: p/CIP-EGFP fusion destabilizers, primary screen, fluorescence, F442A cells; 290,000 compounds, 0.01% hits; 16 h; Q05BA5; decrease of EGFP signal, % at 10 µM;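 active means EGFP signal decrease of at least 30% at 10 µM or well 3 SD below plate mean, unless failing retest; inactive means the rest, including hits failing retest or dose response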
VLA-4 mod pick: retest of VLA-4 allosteric modulators, confirmation, cell-based, cherry-picked plates, U937, HUTS-21 LIBS antibody; shares compounds with VLA-4 inh; U937 cells, HUTS-21 LIBS mAb binding, flow cytometry; LDV ligand present at threefold Kd; inhibition, % at 6.7 µM; 1,300 compounds, 2% hits; in the data active means inhibition above about 40%
Of the large screens only hits and unclear results are named; the others gave an inactive call (follow-up assays come after a bar, where shown).

COc1ccc(NC(=O)CCNC(=O)c2ccco2)cc1S(=O)(=O)N(C)C	none
CN(CC(=O)Nc1ccccc1Br)C(=O)CCC1CCCC1	none
CSCC[C@H](NC(=O)Cc1c(C)c2c(cc(C)c3c(C)coc32)oc1=O)C(=O)O	none
Cc1ccc(-n2c(CSc3nc(C)cc(C)n3)nnc2SCC(=O)N2CCCC2)cc1	VLA-4 inh 50 | VLA-4 mod pick inactive
Cc1ccc(S(=O)(=O)C2(C(=O)Nc3ccc4c(c3)OCO4)CC2)cc1	VLA-4 inh 51 | VLA-4 mod pick inactive
Cc1ccc(NC(=O)CN2CCc3cc4c(cc3C2)OCCCO4)cc1	VLA-4 inh 55 | VLA-4 mod pick inactive
COC(=O)c1ccc(NC(=O)c2sc3nc(-c4ccccc4)cn3c2C)cc1	VLA-4 inh 52 | VLA-4 mod pick inactive
O=C(N/N=C/c1cccnc1)c1cc(-c2ccc(Cl)cc2)nc2ccccc12	none (no result: GPR7 antag, p-CIP stab down)
O=C(COc1ccc(/C=N/NC(=O)c2cc3ccccc3o2)cc1Cl)Nc1ccccc1	VLA-4 inh 78 | VLA-4 mod pick 61
C=CCNC(=O)Cn1c(=O)c2c(ncn2CCC(C)C)n(Cc2ccccc2)c1=O	VLA-4 inh 50 | VLA-4 mod pick inactive
COc1ccc(Br)cc1CNC(=O)CCCc1cn(C)c2ccccc12	VLA-4 inh 53 | VLA-4 mod pick inactive
O=C(Nc1ccccc1Cl)Nc1ccccc1Cl	none | VLA-4 mod pick inactive
Cc1ccc(C)c(N(CC(=O)N2CCCCCC2)S(C)(=O)=O)c1	none
COCCCN(C(=O)CCOc1ccc(C)cc1)c1c(N)n(Cc2ccccc2)c(=O)[nH]c1=O	VLA-4 inh 50 (no result: GPR7 antag, p-CIP stab down) | VLA-4 mod pick inactive
CSCCC(NS(=O)(=O)/C=C/c1ccccc1)C(=O)NCCc1ccc(S(N)(=O)=O)cc1 (stereo not drawn)	none
Cc1cc(C(=O)NNC(=O)C2CCCC2)c(C)o1	VLA-4 inh 70 | VLA-4 mod pick inactive
CC1CC2C3CCC4=CC(=O)C=CC4(C)[C@@]3(Cl)C(O)CC2(C)C1(O)C(=O)CO (stereo partly drawn)	none (no result: GPR7 antag, p-CIP stab down) | VLA-4 mod pick inactive
COc1cc(SC)ccc1C(=O)Nc1ncc(Cl)cc1Cl	VLA-4 inh 55 | VLA-4 mod pick inactive
O=c1cc(-c2ccccc2)oc2cc(O)c(O)c(O)c12	none (no result: GASC-1 inh, GPR7 antag, p-CIP stab down)
Cc1ccc(NC(=O)C2C3CC4OC(=O)C2C4C3)cc1Cl (stereo not drawn)	VLA-4 inh 56 (no result: GASC-1 inh) | VLA-4 mod pick inactive
Cc1ccc(CN2CCN(Cc3ccc(OC(C)C)cc3)CC2CCO)o1 (stereo not drawn)	none
Cc1occc1C(=O)NNC(=O)C1CCCC1	none
COC(=O)c1c(C)[nH]c(C(=O)C(C)OC(=O)C2CC2C)c1C (stereo not drawn)	none (no result: GPR7 antag, p-CIP stab down) | VLA-4 mod pick inactive
COCCNC(=O)/C(C#N)=C/c1c(F)cccc1Cl	none | VLA-4 mod pick inactive
CCN(C(=O)c1cccc(Br)c1)C1CCS(=O)(=O)C1 (stereo not drawn)	none (no result: GPR7 antag, p-CIP stab down)
O=C(CSc1nnc(CNC(=O)c2cccs2)o1)Nc1cccc(Cl)c1	none
COCCn1c(SCC(=O)Nc2ccc(F)cc2)nc2c([nH]c3ccccc32)c1=O	none
O=C(NCCCn1ccnc1)C(=O)NCC(c1cccnc1)N1CCN(c2ccccc2)CC1 (stereo not drawn)	VLA-4 inh 57 | VLA-4 mod pick inactive
CCn1cc(CNC(=O)c2cc(COc3ccc(F)cc3F)on2)cn1	none
CC(C)=N/N=C(/c1ccc([N+](=O)[O-])cc1)C12CN3CN(CN(C3)C1)C2	none | VLA-4 mod pick inactive
O=C(COC(=O)/C=C/c1ccco1)NCc1ccc(Cl)cc1	none (no result: GPR7 antag, p-CIP stab down)
CO/N=C/CC(=O)c1ccc([N+](=O)[O-])c(CS(=O)(=O)c2ccc(Cl)cc2)c1	none | VLA-4 mod pick inactive
C=CCc1ccc(OCCCNC2CCCC2)c(OC)c1	none (no result: GPR7 antag, p-CIP stab down)
CC12CCC3c4ccc(O)cc4CCC3C1CCC2=O (stereo not drawn)	VLA-4 inh 55 (no result: GASC-1 inh, GPR7 antag, p-CIP stab down) | VLA-4 mod pick inactive
COc1ccc(C(=O)C2CCCN(Cc3c[nH]c4ccccc34)C2)c(OC)c1 (stereo not drawn)	VLA-4 inh 55 | VLA-4 mod pick inactive
Cc1ccc(C2(C)NC(=O)N(CC(=O)Nc3cc(S(=O)(=O)N(C)C)ccc3C)C2=O)cc1 (stereo not drawn)	none
Cc1ccc(CN2CCN(Cc3cccc(OCCO)c3)CC2CCO)o1 (stereo not drawn)	none | VLA-4 mod pick inactive
